Hits are enriched below; roughly 4.7% of the tested compounds scored in any of these assays.
MPTP inh: permeability transition pore inhibition; inhibition, % at 10 µM; 1.4% of 360,000 active; isolated mouse mitochondria, Ca2+ swelling absorbance, 30 min;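 active means inhibition of 50% or more, scaled per plate between neutral and stimulator controls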;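 further: 0% = DMSO wells given calcium and 100% = 1 mM EGTA wells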
DSG3 Ab inh: inhibitors of pemphigus antibody binding to human desmoglein-3; binding (percent of control), % at 10 µM; DSG3-coupled beads, scFv-anti-DSG3-GFP binding, flow cytometry; stronger effect = lower value; P32926; 0.48% of 310,000 active;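 active means binding more than 3 SD below its plate's average and above zero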;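 further: hits lower antibody fragment binding to DSG3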
Target sequence (P32926 whole entry, looked up, the tested form may be a part): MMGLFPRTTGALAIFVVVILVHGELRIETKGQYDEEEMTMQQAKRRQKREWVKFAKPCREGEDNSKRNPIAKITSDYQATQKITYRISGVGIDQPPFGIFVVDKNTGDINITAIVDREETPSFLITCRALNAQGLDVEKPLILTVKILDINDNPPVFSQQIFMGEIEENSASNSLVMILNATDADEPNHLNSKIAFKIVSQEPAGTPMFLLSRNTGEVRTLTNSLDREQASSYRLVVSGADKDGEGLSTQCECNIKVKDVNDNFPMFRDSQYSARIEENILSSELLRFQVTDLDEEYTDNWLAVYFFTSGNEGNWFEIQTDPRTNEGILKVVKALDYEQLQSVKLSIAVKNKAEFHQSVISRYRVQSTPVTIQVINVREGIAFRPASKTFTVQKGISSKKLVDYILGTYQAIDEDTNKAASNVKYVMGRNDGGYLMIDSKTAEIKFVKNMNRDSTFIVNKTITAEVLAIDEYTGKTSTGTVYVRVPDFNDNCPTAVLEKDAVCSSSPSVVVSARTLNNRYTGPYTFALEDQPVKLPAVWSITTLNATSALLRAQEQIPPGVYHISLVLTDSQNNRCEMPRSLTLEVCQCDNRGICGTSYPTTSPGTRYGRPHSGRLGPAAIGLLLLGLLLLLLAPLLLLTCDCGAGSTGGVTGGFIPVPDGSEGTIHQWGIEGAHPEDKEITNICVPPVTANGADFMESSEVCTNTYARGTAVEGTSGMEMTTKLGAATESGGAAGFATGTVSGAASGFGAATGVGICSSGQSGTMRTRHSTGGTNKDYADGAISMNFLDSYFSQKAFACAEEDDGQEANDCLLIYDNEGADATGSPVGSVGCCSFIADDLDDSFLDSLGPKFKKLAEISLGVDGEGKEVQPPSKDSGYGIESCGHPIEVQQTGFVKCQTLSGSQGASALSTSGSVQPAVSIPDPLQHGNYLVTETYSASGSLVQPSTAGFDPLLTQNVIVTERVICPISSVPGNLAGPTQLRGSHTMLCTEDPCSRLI
proKLK7 act: proKLK7 (human) activation, primary screen | purified proKLK7, EDANS-DABCYL substrate fluorescence; 100% is mature enzyme control, 0% vehicle | activation, % at 7 µM | 0.9% of 370,000 active | AID 652039;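 active means activation above the mean of all tested compounds plus 3 SD, computed per campaign excluding outliers beyond control limits, cut at about 13% in these data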
ADAM10 inh: inhibitors of human ADAM10; O14672; recombinant ADAM10, EDANS/DABCYL FRET peptide cleavage, 3 h; inhibition, % at 7 µM; 0.62% of 370,000 active; AID 720582;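 active means inhibition above a per-campaign cutoff equal to the mean of compounds falling between control-based bounds plus 3 SD, cut at about 20% in these data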;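 further: 0% = DMSO wells while the 100% control is not disclosed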
rCAG RNA binder: r(CAG) repeat RNA binding; TO-PRO-1 dye displacement fluorescence; inhibition, % at 3 µM; 1.3% of 370,000 active; AID 651821;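 active means inhibition above the plate cutoff, the mean of all test compounds on that plate plus 3 SD, cut at about 35% in these data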;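 further: 0% = DMSO alone and 100% = 100 µM mitoxantrone as full dye displacement; higher means more dye released from RNA so lower well fluorescence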
ADAM17 inh: ADAM17 inhibition, QFRET primary screen | recombinant ADAM17, EDANS/DABCYL FRET peptide cleavage | inhibition, % at 6.95 µM | 0.83% of 370,000 active;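 active means inhibition above the mean of compounds lying between control limits plus 3 SD, set per campaign, cut at about 8.5% in these data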;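 further: 0% = DMSO-only wells as the low control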
rCAG bind conf: r(CAG) RNA repeat binding, confirmation | shares compounds with rCAG RNA binder | TO-PRO-1 dye displacement fluorescence | inhibition, % at 3 µM | 70% of 4,300 active;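 active means inhibition above a per-plate cutoff, the mean inhibition of sample wells plus 3 SD, cut at about 35% in these data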;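 further: loss of TO-PRO-1 fluorescence as compound displaces dye from 1x1 AA loop RNA; 0% = DMSO only wells and 100% = 100 µM mitoxantrone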
dCAG dye counter: disrupts DNA CAG TO-PRO-1 complex, flagging rCAG hits; shares compounds with rCAG RNA binder; d(CAG) DNA oligo TO-PRO-1 dye displacement, fluorescence; inhibition, % at 3 µM; 94% of 4,300 active; AID 652068;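 active means inhibition above its plate's cutoff, the mean test-well inhibition plus 3 SD, cut at about 4.8% in these data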;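 further: 0% = DNA dye mix with DMSO and 100% = 100 µM mitoxantrone; hits displace the dye from DNA and so lower well fluorescence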
DNA CAG DR: DNA CAG dye complex inhibition, dose response counter-screen; shares compounds with rCAG RNA binder; DNA CAG/GTC duplex TO-PRO-1 dye displacement fluorescence; IC50, µM; 20% of 250 active; in the data active means IC50 below about 10 µM
* hit, by the source's call; i = inactive; x = not tested or not shown.

SMILES	MPTP inh	DSG3 Ab inh	proKLK7 act	ADAM10 inh	rCAG RNA binder	ADAM17 inh	rCAG bind conf	dCAG dye counter	others
Cc1ccc(OCc2n[nH]c(=S)n2-c2ccc(Cl)cc2)cc1	-1	108	0	3	15	3	x	x
Cc1ccc(-c2nnc(SCC(=O)NN=Cc3c[nH]c4ccccc34)n2-c2ccccc2)cc1	x	x	1	14	8	6	x	x
O=C(Nc1ccccc1C(=O)O)c1cccc(NC(=O)c2ccc(Br)o2)c1	0	96	1	-8	45*	6	40*	7.8*
CCOC(=O)C1=C(c2ccccc2)N=c2s/c(=C\c3ccc(O)cc3)c(=O)n2C1c1cccs1 (centres undefined)	5	119	-2	9	37*	5	36*	20*
COC(=O)c1c(C(=O)OC)c(-c2cccc(Cl)c2)n2c1CS(=O)(=O)C2	-2	103	0	1	-4	1	x	x
COc1cc(/C=C2\SC(=S)N(C(C(=O)O)c3ccccc3)C2=O)cc(OC)c1OC (centres undefined)	2	103	0	-1	56*	-4	64*	24*
CCOC(=O)C1=C(C)N=c2s/c(=C\c3ccc(OCC(=O)O)c(OC)c3)c(=O)n2C1c1ccc(OC)cc1 (centres undefined)	1	105	0	-7	54*	-4	75*	38*
C#CCN1CC(COc2ccccc2)Oc2cccc(Oc3ccc(C(C)C)cc3)c2S1(=O)=O (centres undefined)	x	x	0	-9	7	-3	x	x
O=C(NNS(=O)(=O)c1ccc(Cl)cc1)c1ccc(S(=O)(=O)N2CCCCC2)cc1	1	103	1	19	9	5	x	x
Cn1[nH]c(=O)c2ccccc2c1=O	0	101	0	-12	-2	-7	x	x
COc1cc(NS(=O)(=O)c2ccc(NC(=S)NC(=O)c3ccc(F)c(F)c3)cc2)nc(OC)n1	-1	x	-1	-1	49*	-8	54*	12*	DNA CAG DR=>30
O=C(O)[C@@H]1C[C@@H](O)CN1	x	x	0	4	3	-5	x	x
COC(=O)C(C)N1C(=O)S/C(=C\c2ccc(-c3ccc(C(=O)O)cc3C)o2)C1=O (centres undefined)	3	100	1	-11	44*	-1	33	7.8*
O=C(Nn1c(O)c(C=C2N=c3ccccc3=N2)sc1=S)c1ccccc1Cl	1	91	0	-19	63*	-4	33	11*
CCOC(=O)C1C(=O)CC(=O)C(C(=O)OCC)C1c1ccc(O)cc1 (centres undefined)	0	102	0	-8	36*	-2	3	1
COc1ccc(S(=O)(=O)NNC(=O)c2cc3cc4ccccc4nc3s2)cc1	1	102	1	-54	35*	-8	23	6.4*
CCNC(=S)NNC(=O)c1cc(-c2cccc(C)c2)nc2ccccc12	5	98	0	-82	43*	-19	40*	12*
CCN1C(=O)[C@H]2[C@@H](c3ccc(C)cc3)N[C@]3(CCCN(Cc4ccc(C(F)(F)F)cc4)C3=O)[C@H]2C1=O	-1	103	0	-19	-1	-4	x	x
COc1cc(/C=N/NC(=O)C(Cc2c[nH]c3ccccc23)NC(=O)OCC(C)C)cc([N+](=O)[O-])c1OCc1ccccc1 (centres undefined)	-3	105	0	-1	6	-2	x	x
CCCC1Nc2ccc(C(=O)O)cc2C2C=CCC12 (centres undefined)	2	112	x	x	x	x	x	x
CCN(C(=O)C1CCCN(c2nnc(-n3cccc3)s2)C1)c1ccccc1C (centres undefined)	x	x	0	9	2	9	x	x
Cc1cc(-c2n[nH]c(=S)n2N=Cc2cccc(Oc3ccccc3)c2)n[nH]1	x	x	0	-3	46*	-1	31	7.9*
Oc1ccc2[nH]cc(-c3cccs3)c2c1-c1ccccc1	x	x	-1	-4	9	-2	x	x
C=CS(=O)(=O)N(C(=C)C(=O)OC)S(C)(=O)=O	x	x	0	-26	5	2	x	x
O=C(NN1C(=O)/C(=C/c2cccc(O)c2)SC1=S)c1ccccc1O	1	94	1	2	75*	-2	51*	16*
SMILES	MPTP inh	DSG3 Ab inh	proKLK7 act	ADAM10 inh	rCAG RNA binder	ADAM17 inh	rCAG bind conf	dCAG dye counter	others
O=C(Nc1ccc(O)cc1C(=O)O)c1ccc2c(c1)C(=O)N(Cc1ccco1)C2=O	-1	117	0	11	73*	4	86*	50*
CCOC(=O)C1=C(C)N=c2sc(=Cc3ccc(OCC(=O)O)cc3)c(=O)n2C1c1ccc(SC)cc1 (centres undefined)	1	x	0	0	82*	-2	71*	37*
CC(=O)c1cc(-c2cccc(CO)c2)c(=O)n2c1CCC2	x	x	1	-16	3	-11	x	x
CC(=O)Nc1ccc(NC(=O)C(C)OC(=O)C2CCCCC2)cc1 (centres undefined)	2	103	0	0	-1	-1	x	x
CC(=O)Nc1ccc(Nc2nc3ccccc3nc2NS(=O)(=O)c2ccc(Cl)c([N+](=O)[O-])c2)cc1	10	102	0	12	91*	3	93*	76*
C=CCN1C(=O)[C@@H](CC(=O)NCc2cccc(C(F)(F)F)c2)[C@]2(C(=O)OCC)CCCCC/C=C/12	x	x	0	3	0	-1	x	x
CSc1nnc(-c2cccn(Cc3cccc(Cl)c3)c2=O)o1	1	x	8	i	-1	-216	x	x
O=C(N/N=C/c1cccnc1)c1ccc(NC(=O)c2ccccc2Cl)cc1	0	107	0	-2	4	-1	x	x
CCN(CC)S(=O)(=O)c1cc(NS(=O)(=O)c2cc(Cl)ccc2Cl)ccc1C	6	111	0	9	44*	2	40*	12*
Cc1ccc(S(=O)(=O)N2[C@@H](c3ccccc3F)C(C(=O)O)=CC[C@H]2c2ccc3c(c2)OCO3)cc1	-2	100	0	-1	46*	-5	41*	10*
O=C(Nc1nc(-c2cc(Cl)sc2Cl)cs1)c1cccs1	0	101	0	1	10	-5	x	x
O=C(Nc1nc(-c2ccco2)c(-c2ccco2)s1)c1c(F)cccc1Cl	1	x	0	-18	78*	-1	28	14*
O=C(O)c1c2c(nc3ccc(S(=O)(=O)N4CCC(C(=O)NCc5ccccc5Cl)CC4)cc13)CCCC2	-1	108	-2	-8	39*	-3	36*	9.5*
